Measurements reported in PubChem BioAssay (NCATS).
Records with an inconclusive call do not appear. Active and inactive are the calls of the source. Calls follow the shape of the dose curve; as a rule, active = well fitted inhibition curve with a large enough effect; inconclusive = small, poorly fitted or top-dose-only effect; inactive = flat fitted curve, though single readings scatter. Where a SMILES comes first, the peptide text is derived from it. The star is where a group is joined. PhAc = O=C(Cc1ccccc1)*

What follows are molecules tested on HEK293 (assay: Cytotoxic Profiling of Annotated Libraries Using Quantitative High-Throughput Screening (AID 1296008; also: nearly all actives have a fitted effect of over 60% in size)). Settings: Five cell lines viability, CellTiter-Glo ATP luminescence, 48-72 h; max response: stronger effect = lower value.
Text: Cell-based phenotypic screening is a commonly used approach to discover biological pathways, novel drug targets, chemical probes and high-quality hit-to-lead molecules. Many hits identified from high-throughput screening campaign are ruled out through a series of follow-up potency, selectivity/specificity, and cytotoxicity assays. Prioritization of molecules with little or no cytotoxicity for a more in-depth downstream evaluation influence the future direction of projects, so cytotoxicity profiling of the screening libraries at early stage is essential for increasing the likelihood of candidate success. […] For the annotated library, we also examined the primary targets and mechanistic pathways regularly associated with cell death. To our knowledge, this is the first study to use high-throughput screening to profile large libraries for cytotoxicity assessment in both normal and cancer cell lines. In summary, the results generated here constitutes a valuable resource for the scientific community and provides insight on identifying cytotoxic compounds with particular mechanisms of action, and prioritizing compounds with suitable cytotoxicity profile for further evaluation.
A pintool (Kalypsys) was used to transfer 23 nL of compound solution to the 1536-well assay plates. After 48 or 72 hr incubation at 37 degree Celsius, 5% CO2 and 95% humidity, 2.5 uL of CellTiter-Glo (Promega) was dispensed into each well using a dispenser (Aspect Automation, St. Paul, MN) with solenoid valves (Lee Valves, Westbrook CT). Plates were left at room temperature for 10 min before imaging the ATP-coupled luminescence using a ViewLux microplate imager (PerkinElmer, Waltham, MA).
% is scaled to controls: 0 for no effect and ±100 for the full control effect; potency is read from the fitted curve at half-maximal effect.

| Structure (SMILES) | max response | Potency | outcome |
| --- | --- | --- | --- |
| CC(=O)O[C@@H]1[C@H](OC(C)=O)C[C@@]2(C)C(CC[C@@H](C)[C@]23Cc2c(O)cc4c(c2O3)CN([C@@H](CCC(=O)O)C(=O)O)C4=O)C1(C)C (stereo not given in full) | -1.84% (inactive) |  |  |
| COC(=O)c1cc(OC)cc(OC)c1C(=O)c1c(OC)cc2c(c1O)C1CCC(O)C(C)(O2)O1 (stereo not given) | 0.585% (inactive) |  |  |
| CC1=COC(OC2OC(CO)C(O)C(O)C2O)C2C(CO)CC(OC(=O)/C=C/c3ccc(O)cc3)C12 (stereo not given) | 0.352% (inactive) |  |  |
| O=C(OCC1=CC(Cl)C(O)C(OC(=O)c2ccccc2)C1O)c1ccccc1 (stereo not given) | -7.58% (inactive) |  |  |
| C[C@@H]1O[C@@H](O[C@H]2[C@H](OC(=O)[C@]34CCC(C)(C)C[C@H]3C3=CCC5[C@@]6(C)CC[C@H](O[C@@H]7O[C@H](CO[C@@H]8OC[C@H](O)[C@H](O)[C@H]8O[C@@H]8OC[C@@H](O)[C@H](O)[C@H]8O)[C@@H](O)[C@H](O)[C@H]7O)C(C)(C)C6CC[C@@]5(C)[C@]3(C)C[C@H]4O)O[C@H](CO)[C@@H](O)[C@@H]2O)[C@H](O[C@@H]2O[C@H](CO)[C@@H](O)[C@H](O)[C@H]2O)[C@H](O)[C@H]1O[C@@H]1OC[C@@H](O)[C@H](O[C@@H]2OC[C@@H](O)[C@H](O)[C@H]2O)[C@H]1O (stereo not given in full) | 5% (inactive) |  |  |
| O=C(O)CC1CCC(c2ccc(NC(=O)c3nnc(Nc4ccc(F)c(F)c4)o3)cc2)CC1 (stereo not given) | 1.04% (inactive) |  |  |
| CC(=O)NC(C(=O)OC1CCC(C)(C)C2CC=C3C(=O)OCC3C12C)C(C)C (stereo not given) | -2.64% (inactive) |  |  |
| Oc1ccc(CC2NCCc3cc(O)c(O)cc32)cc1 (stereo not given) | -11.9% (inactive) |  |  |
| CC1(C)CC[C@]2(C(=O)O)CC[C@]3(C)C(=CCC4[C@@]5(C)CC[C@H](O[C@@H]6O[C@H](C(=O)O)[C@@H](O)[C@H](O)[C@H]6O)C(C)(C)C5CC[C@]43C)C2C1 (stereo not given in full) | -9.32% (inactive) |  |  |
| C[C@H]1[C@H](C)C[C@@H](C(=O)O)C2CC[C@]3(C)C(=CC[C@@H]4[C@@]5(C)CC[C@H](O)C(C)(C)[C@@H]5CC[C@]43C)[C@@H]21 (stereo not given in full) |  | 25.9 µM (active) |  |
| O=C(OC(C(F)(F)F)C(F)(F)F)N1CCN(Cc2cccc(Oc3ccccc3)c2)CC1 | -26.5% (inactive) |  |  |
| CC1OC(OC2C(OC3C(O[C@H]4CC[C@@]5(C)C(CC[C@]6(C)C5C(=O)CC5=C7CC(C)(C)CC(O)[C@]7(C)CC[C@]56C)C4(C)C)OC(C(=O)O)C(O)C3O)OCC(O)C2O)C(O)C(O)C1O (stereo not given in full) | 2.58% (inactive) |  |  |
| COc1c2ccoc2nc2c(OC)c(O[C@@H]3O[C@@H](C)[C@H](O)[C@@H](O[C@@H]4O[C@H](CO)[C@@H](O)[C@H](O)[C@H]4O)[C@H]3OC(C)=O)ccc12 | -0.274% (inactive) |  |  |
| CCOC(=O)CNC(=O)[C@@H]1CCCN1C(=O)Cc1ccccc1 (PhAc-Pro-Gly-OEt) | 4.73% (inactive) |  |  |
| CC1(C)C2CC[C@]3(C)C(C(=O)C=C4[C@H]5C[C@@](C)(C(=O)O)CC[C@]5(C)CC[C@]43C)[C@@]2(C)CC[C@@H]1O (stereo not given in full) | -0.352% (inactive) |  |  |
| CC(C)=CCC[C@](C)(O[C@@H]1O[C@H](CO[C@@H]2O[C@@H](CO)[C@H](O)[C@H]2O[C@@H]2OC[C@@H](O)[C@H](O)[C@H]2O)[C@@H](O)[C@H](O)[C@H]1O)[C@H]1CC[C@]2(C)[C@@H]1[C@H](O)CC1[C@@]3(C)CC[C@H](O[C@@H]4O[C@H](CO)[C@@H](O)[C@H](O)[C@H]4O[C@@H]4O[C@H](CO)[C@@H](O)[C@H](O)[C@H]4O)C(C)(C)C3CC[C@]12C (stereo not given in full) | -1.64% (inactive) |  |  |
| C/C(=C\CCC1(C)C2CC3C(C2)C31C)C(=O)O (stereo not given) | -2.35% (inactive) |  |  |
| COC(=O)C1(O)C(OC(C)=O)CCC2C3(CC(c4ccoc4)OC3=O)C(C)=CCC21C(=O)OC (stereo not given) | 4.98% (inactive) |  |  |
| COc1cc(/C=C/C(=O)O[C@@H]2O[C@H](CO)[C@@H](O)[C@H](O)[C@H]2O)ccc1O |  |  | inactive |
| CC1OC(O[C@H]2CC[C@@]3(C)C(CC[C@]4(C)C3CC=C3C5CC(C)(C)CC[C@]5(C(=O)OC5OC(CO)C(OC6OCC(OC7OCC(O)C(O)C7O)C(O)C6O)C(O)C5O)CC[C@]34C)C2(C)C)C(O)C(O)C1OC1OC(CO)C(O)C(OC2OC(CO)C(O)C(O)C2O)C1O (stereo not given in full) | -5.73% (inactive) |  |  |

| Structure (SMILES) | max response | Potency | outcome |
| --- | --- | --- | --- |
| NC1=NC2(c3cc(NC(=O)c4ccc(F)cn4)ccc3F)COCC2CS1 (stereo not given) | -14.7% (inactive) |  |  |
| C[C@@H]1C(=O)O[C@H]2[C@H]1CC[C@@]1(C)C(=O)C=C[C@@](C)(O)[C@H]21 |  |  | inactive |
| Oc1ccc2c(-c3c(-c4ccccn4)nn4c3CCC4)ccnc2c1 | -21.7% (inactive) |  |  |
| CC1=C(C(=O)OC2OC(COC3OC(CO)C(O)C(O)C3O)C(O)C(O)C2O)C(C)(C)CCC1 (stereo not given) | 1.47% (inactive) |  |  |
| COC1CC(O[C@H]2CC[C@@]3(C)C(=CC[C@]4(O)C3[C@H](O)[C@@H](O)[C@]3(C)[C@@H]([C@H](C)O)CC[C@@]34O)C2)OC(C)C1OC1CC(OC)C(OC2CC(OC)C(OC3OC(C)C(OC4OC(CO)C(O)C(O)C4O)C(OC)C3O)C(C)O2)C(C)O1 (stereo not given in full) | -82.7% (inactive) |  |  |
| C/C=C(\C)C(=O)OC1C(C)C2(O)C3C=C(C)C(=O)C3CC(CO)=CC2C2C(C)(C)C12OC(C)=O (stereo not given) | -25.8% (inactive) |  |  |
| CCC12CCCN3CCc4c(n(c5ccccc45)C(O)C1)C32 (stereo not given) | -7.92% (inactive) |  |  |
| CC(C)C1C(OC(=O)/C=C/c2ccccc2)CC2(C)OC2CCC2(C)OC2C1O (stereo not given) | -5.07% (inactive) |  |  |
| CCC1(O)CC2c3cc(OC)c(OC)cc3CCN2CC1CC(C)C (stereo not given) | 0.903% (inactive) |  |  |
| Nc1c(-c2ccccc2)nc(Cl)c2c(O)n[nH]c(=O)c12 | -7.38% (inactive) |  |  |
| C=C1C2(C)CC3C4(C)OC(C5OC56C4=CC(=O)OC6(C)C)C3(C)C13C(=O)OC(C)C3(O)C2=O (stereo not given) | -4.51% (inactive) |  |  |
| C/C=C1/[C@H](O[C@@H]2O[C@H](CO)[C@@H](O)[C@H](O)[C@H]2O)OC=C2C(=O)O[C@@H]3C[C@@H](C(C)CO)[C@H](COC(=O)C[C@H]21)[C@H]3C (stereo not given in full) | -21.8% (inactive) |  |  |
| C=C1[C@H](OC(C)=O)[C@H]2[C@@H](OC(=O)c3ccccc3)[C@@H](C)C[C@]2(O)[C@@H](OC(C)=O)[C@H](C)/C=C/C(C)(C)C(=O)[C@H](OC(C)=O)[C@H]1OC(C)=O | -5.03% (inactive) |  |  |
| CC(=O)OCC1OC(O[C@H]2CC[C@]34C[C@]35CC(O)[C@]3(C)[C@@H]([C@H](C)CC/C=C(\C)C(=O)O)C(O)C[C@@]3(C)C5CC[C@H]4C2(C)C)C(O)C(O)C1OC1OCC(O)C(O)C1O (stereo not given in full) | -3.14% (inactive) |  |  |
| C[C@@H]1CC[C@]2(C(=O)O[C@@H]3O[C@H](CO[C@@H]4O[C@H](CO)[C@@H](O)[C@H](O)[C@H]4O)[C@@H](O)[C@H](O)[C@H]3O)CC[C@]3(C)C(=CCC4[C@@]5(C)CC[C@H](O)[C@](C)(C(=O)O)C5CC[C@]43C)[C@@H]2[C@]1(C)O (stereo not given in full) | 3.94% (inactive) |  |  |
| COc1cc(C(C)=O)ccc1O[C@@H]1O[C@H](CO)[C@@H](O)[C@H](O)[C@H]1O | -0.593% (inactive) |  |  |
| C[C@@H]1CC[C@]2(C(=O)O[C@@H]3O[C@H](CO[C@@H]4O[C@H](CO)[C@@H](O[C@@H]5O[C@@H](C)[C@H](O)[C@@H](O)[C@H]5O)[C@H](O)[C@H]4O)[C@@H](O)[C@H](O)[C@H]3O)CC[C@]3(C)C(=CCC4[C@@]5(C)C[C@@H](O)[C@H](O)[C@@](C)(CO)C5CC[C@]43C)C2[C@H]1C (stereo not given in full) | -0.975% (inactive) |  |  |
| COc1cc(C(CO)C(OC2OC(CO)C(O)C(O)C2O)c2ccc(O)c(OC)c2)ccc1O (stereo not given) | -2.64% (inactive) |  |  |
| CC1(C)O[C@H]2CC(=O)OC[C@@]23C1=C(O)C(=O)[C@]1(C)C3CC[C@@]2(C)[C@H](c3ccoc3)OC(=O)[C@H]3O[C@]321 (stereo not given in full) | 1.52% (inactive) |  |  |
| CCC(C)/C=C(C)/C=C/C1=CC2=C(Cl)C(=O)C(C)(O)C(=O)C2(O)C(OC)O1 (stereo not given) | -3.29% (inactive) |  |  |
